Screening results from PubChem.
MITF inh: blocks human microphthalmia-associated transcription factor | O75030 | AlphaScreen MITF homodimerization, bead proximity signal | inhibition, % at 2.6 µM | 0.91% of 650,000 active | AID 1259374; in the data active means inhibition above about 50%;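 further: 0% = vehicle wells with protein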
FBW7 activator: activators of human E3 ligase FBW7; Q969H0; AlphaScreen FBW7–phospho-cyclin E peptide binding, activator screen; normalized activity (activation), % at 26.1 µM; 0.13% of 650,000 active; in the data active means normalized activity above about 1.9%;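 further: purified mutant Fbw7 with reduced substrate affinity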
Target sequence (Q969H0 whole entry, looked up): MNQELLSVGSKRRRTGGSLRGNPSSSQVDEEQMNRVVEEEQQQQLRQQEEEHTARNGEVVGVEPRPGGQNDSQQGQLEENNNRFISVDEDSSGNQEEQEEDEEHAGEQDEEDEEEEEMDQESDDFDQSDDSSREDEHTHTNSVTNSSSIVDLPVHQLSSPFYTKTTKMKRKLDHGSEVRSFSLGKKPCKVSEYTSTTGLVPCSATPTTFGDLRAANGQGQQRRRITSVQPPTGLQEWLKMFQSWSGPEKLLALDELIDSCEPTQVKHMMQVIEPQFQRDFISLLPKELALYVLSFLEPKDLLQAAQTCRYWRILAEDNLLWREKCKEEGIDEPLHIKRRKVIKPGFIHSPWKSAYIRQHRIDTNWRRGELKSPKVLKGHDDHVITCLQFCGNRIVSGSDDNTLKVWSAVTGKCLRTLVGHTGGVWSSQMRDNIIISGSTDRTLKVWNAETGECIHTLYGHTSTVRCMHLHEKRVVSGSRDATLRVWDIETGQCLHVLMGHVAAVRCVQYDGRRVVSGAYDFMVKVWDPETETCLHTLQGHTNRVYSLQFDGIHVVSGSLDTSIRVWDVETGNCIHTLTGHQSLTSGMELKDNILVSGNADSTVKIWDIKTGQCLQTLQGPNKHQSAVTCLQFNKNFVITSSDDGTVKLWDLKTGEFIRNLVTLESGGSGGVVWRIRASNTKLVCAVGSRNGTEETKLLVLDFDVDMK
TEAD-YAP block: TEAD-YAP interaction inhibition; HEK-TIYL cells, TEAD-Gal4/YAP UAS-luciferase luminescence; inhibition, % at 9.12 µM; 1.4% of 640,000 active; AID 1259422; in the data active means inhibition above about 32%;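 further: 0% = median of test compound wells and 100% = reference inhibitor wells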
GPR151 activ: activates the human receptor GPR151; activation, % at 11.2 µM; 1% of 650,000 active; Q8TDV0; PathHunter beta-arrestin GPR151 cells, luminescence; in the data active means activation above about 4.9%;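 further: 0% = median of compound wells and 100% = cells with positive control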
Starred values were filed as active, the others as inactive. Compounds with a hit are over-represented: about 3.4% of the library has one in this group of screens.

SMILES	MITF inh	FBW7 activator	TEAD-YAP block	GPR151 activ
CC(C)(C)NCCCOc1ccc(C(C)(C)C)cc1	-2	0	2	0
CC(=O)N1CCc2cc(S(=O)(=O)CCC(=O)N(CC(C)C)CC(C)C)ccc21	9	0	7	1
COc1ccc(-c2noc(-c3cccc(I)c3)n2)cc1OC	9	0	-8	0
FC(F)(F)c1cccc(CNc2ncnc3sccc23)c1	-13	0	46*	4
COc1cccc(-c2cc(C(=O)N3CCCC3)no2)c1	10	0	38*	-4
CCOc1ccc(-n2c(=S)sc3c2nc(SCC(=O)NCc2ccccc2)n2c4ccccc4nc32)cc1	-1	0	4	0
COc1ccc(C(=O)NNC(=O)c2ccccn2)cc1	-3	0	94*	-9
COc1ccccc1/C=C/c1nn2c(Cn3cnc4ccccc43)nnc2s1	1	0	48*	1
c1cnc2ccc(Nc3nc(NCCN4CCOCC4)c4ncn(-c5ccsc5)c4n3)cc2c1	4	0	48*	0
COc1ccc(/C=C2\C=C(c3ccccc3)N(c3ccc(C)cc3Br)C2=O)cc1	1	0	47*	-1
CCOc1cc(/C=N/NC(=O)COc2c(C)cccc2C)ccc1O	-16	0	8	3
CCOc1ccc(OC)cc1/C=N/NS(=O)(=O)c1ccc(Cl)cc1	11	0	65*	0
CCOc1cc(/C=C2\SC(=S)N(CCCC(=O)O)C2=O)ccc1O	13	0	82*	0
Cc1cc(C(=O)CSc2nc(N)cc(=O)[nH]2)ccc1F	-13	0	-14	-1
COc1cccc(-c2cc(=O)c3cc(OC)ccc3o2)c1	8	0	70*	-10
O=C(Nc1ccc2c(c1)CCC2)c1cc2nc(-c3ccc(Cl)cc3)cc(C(F)(F)F)n2n1	-15	0	2	-2
O=C1CCCC2=C1C(c1ccccc1)Nc1ccc(C(=O)c3ccccc3)cc1N2 (stereo not given)	2	0	35*	0
COc1cc(Nc2nc3ccc(C(=O)NCc4cccnc4)cc3s2)cc(OC)c1OC	6	0	42*	3
CCOC(=O)c1c(C)[nH]c(-c2csc(N)n2)c1C	6	0	32*	1
COc1cc(OC)cc(C(=O)Nc2cc(-c3nc4ncccc4o3)ccc2C)c1	4	0	-1	-1
CC(=O)Oc1ccc(-c2cnc3ccccc3n2)cc1	6	0	40*	-8
CCOc1ccccc1N(C)S(=O)(=O)c1ccc2[nH]cc(C(=O)NCc3cccnc3)c(=O)c2c1	15	0	63*	0
O=S(/C=C(\F)C(F)(F)C(F)(F)C(F)F)Cc1ccccc1 (stereo not given)	-3	0	50*	2
COc1ccc2c(C)nc(Nc3nc(O)cc(=O)[nH]3)nc2c1	-2	0	4	1
CC(=O)Nc1ccc(C2=N/C(=C/c3ccc(OCc4ccccc4)cc3)C(=O)O2)cc1	1	0	43*	1
SMILES	MITF inh	FBW7 activator	TEAD-YAP block	GPR151 activ
CCOC(=O)c1ccc(NC(=O)c2sc(NC(=O)c3ccc(OC)cc3)c(C(=O)OCC)c2C)cc1	-1	0	7	0
CN(C)c1ccc(C2N=C(c3ccccc3)NO2)cc1 (stereo not given)	8	0	35*	-4
COc1ccc(/C=N/NC(=S)NC(C)C)c(OC)c1OC	0	0	1	1
O=C(/C=C/c1ccco1)OCC(=O)N1CCCC1	17	0	3	3
CN(C(=O)COC(=O)CCOc1ccccc1)C1CCCCC1	-28	1	-5	-2
Oc1cccc(-c2cnn3c(NCc4ccco4)ccnc23)c1	-17	-1	89*	0
Cc1nc2ncnn2c(NCc2ccc(F)cc2)c1C	17	1	45*	5
COc1ccc(CCNc2ncnc3sccc23)cc1OC	19	1	56*	3
CCC(C)C(=O)Nc1nc2c(s1)C(=O)CC(C(=O)N(C)C(C)C)C2 (stereo not given)	8	0	-29	-1
COc1ccc(C(C)=O)cc1COC(=O)/C=C/c1cccs1	3	0	8	1
Cc1ccc(S(=O)(=O)N2CCCCC2CCNC(=O)C(=O)NCc2cccs2)cc1 (stereo not given)	9	1	48*	0
C/C(=N\NC(=O)c1ccc([N+](=O)[O-])cc1Cl)c1ccccn1	25	0	-1	0
CCN(CC)C(=O)CSc1nc2ccccc2n1CC(=O)NC1CCCCC1	10	0	9	-1
CCCC(=O)Oc1c(Sc2ccccc2[N+](=O)[O-])c(C)nn1C(C)(C)C	-14	0	34*	1
Fc1cc(-c2ccnc(Nc3ccc(-n4ccnn4)cc3)n2)cc(N2CCOCC2)c1	-3	0	20	1
CC(=O)NC(=S)Nc1ccc(S(=O)(=O)N(C)Cc2ccccc2)cc1	11	0	12	-1
COc1cc(/C=N/NC(=O)CCC(=O)N/N=C/c2ccc(O)c(OC)c2)ccc1O	-2	0	9	2
O=C1CCCN1CCCNc1nc(-c2csc3ccccc23)nc2c1ncn2-c1ccsc1	8	0	12	1
c1ccc(-n2nnnc2Sc2ccncc2)cc1	5	0	9	3
COc1cccc(NC(=O)CSc2nnc(-c3cccnc3)n2-c2ccccc2C)c1	11	0	-2	0
Cc1cc(S(=O)(=O)N2CCCC2)ccc1Br	14	0	2	0
Cc1ccc(C)c(OCC(=O)NNC(=O)c2ccccn2)c1	3	-1	37*	3
CN(C)S(=O)(=O)N1CCC(Oc2cccc(C(=O)NC3CCCCCC3)c2)CC1	17	0	44*	0
O=C(Nc1cccc(C(F)(F)F)c1)c1ccc(Cl)c([N+](=O)[O-])c1	4	0	62*	-1
O=[N+]([O-])c1ccc(N2CCCCC2)cc1N1CCc2ccccc2C1	10	0	9	1
SMILES	MITF inh	FBW7 activator	TEAD-YAP block	GPR151 activ
c1cc(-n2cnc3c(NCCN4CCOCC4)nc(N4CCOCC4)nc32)cs1	0	0	56*	-1
CC(=O)N1CCc2c(sc(NC(=O)c3cc(Cl)sc3Cl)c2C#N)C1	-7	1	13	1
COc1ccccc1NC(CC(=O)c1ccccc1)C(=O)O (stereo not given)	-7	0	54*	0
CC(C)CC(c1nnnn1C1CCCC1)N1CCN(C(=O)c2ccco2)CC1 (stereo not given)	-12	0	55*	0
COc1cccc(N2CCN(c3c(-c4ccc(C)cc4)c(=O)c3=O)CC2)c1	0	0	66*	3
O=C(CSc1ccccc1)N1CCN(c2nc3ccccc3s2)CC1	3	0	38*	-7
